Measured values taken from PubChem BioAssay (EPA / NIEHS).
Some compounds were tested as several samples or in several runs, with calls that do not always agree. Activity calls are given as the source filed them. Rule for the calls: active = hit-call score of the fitted dose curve at least 0.9, where 1 is the maximum; inactive = score below 0.9.

Assay: ATG_SREBP_CIS: Attagene CIS-FACTORIAL HepG2 Assay for human Sterol Regulatory Element Binding (SREBP) (AID 2282962)
Conditions: HepG2 Attagene cis-factorial SREBP reporter, mRNA; actives raise or lower the signal
Procedure: ATG_CIS is a cell-based, multiplexed-readout assay that uses HepG2, a human liver cell line, with measurements taken at 24 hours after chemical dosing in a 24-well plate.ATG_SREBP_CIS is one of 52 assay component(s) measured or calculated from the ATG_CIS assay. It is designed to make measurements of mRNA induction, a form of inducible reporter, as detected with fluorescence intensity signals by Reverse transcription polymerase chain reaction (RT-PCR) and Capillary electrophoresis technology.Data from the assay component ATG_SREBP_CIS was analyzed into 1 assay endpoint. This assay endpoint, ATG_SREBP_CIS, was analyzed with bidirectional fitting relative to DMSO as the negative control and baseline of activity. Using a type of inducible reporter, measures of mRNA for gain or loss-of-signal activity can be used to understand the reporter gene at the transcription factor-level as they relate to the gene SREBF1. Furthermore, this assay endpoint can be referred to as a primary readout, because this assay has produced multiple assay endpoints where this one serves a reporter gene function. To generalize the intended target to other relatable targets, this assay endpoint is annotated to the dna binding intended target family, where the subfamily is basic helix-loop-helix leucine zipper.
Human liver HepG2 cells are transiently transfected with multiple reporter transcription units (MRTUs) in 6-well plates using FuGene 6 reagent (Roche; 3 ml FuGene/1 mg DNA). The MRTU constructs are regulated by a cis-regulating element (promoter). […] A major difference between the CIS and TRANS system is that in CIS activities of endogenous TFs are measured, whereas the TRANS assay evaluates changes in activities of exogenous, chimeric NR-Gal4 proteins. […] At the end of 24 hour incubation, total RNA was isolated using TriZol reagent (Invitrogen). The isolated RNA is then reverse-transcribed using oligo(dT) primer and Mo-MLV reverse transcriptase (Invitrogen) with DNAse I (Ambion) treatment for 30 min. The one-tenth of the produced cDNA was amplified by PCR using Taq DNA polymerase (Invitrogen) and two reporter sequence-specific primers. The PCR products were fluorescently labeled by primer extension with 6-arboxyfluorescein (6-FAM) 5'-labeled reporter sequence-specific primer (2 min at 95 C, 20 s at 68 C and 10 min at 72 C) and these products were digested with 5U of HpaI (New England Biolabs) for 2h at 37 C. The fragments were purified using Qiaquick PCR columns (Qiagen), analyzed on an ABI 3130xL genetic analyzer (Applied Biosystems) with peak positions identified by using a set of X-rhodamine (ROX)-labeled MapMarker1000 molecular weight standards (BioVentures). The raw capillary electrophoresis data was processed using Attagraph software (Attagene).

| SMILES | outcome | AC50 |
| --- | --- | --- |
| CCCCOCCOCCO | inactive |  |
| S=c1[nH][nH]c(=S)s1 | inactive |  |
| C=COCC1CCC(COC=C)CC1 (stereo not given) | inactive |  |
| Cc1cc(N)n(-c2ccccc2)n1 | inactive |  |
| CCCCCCCCSCc1cc(C)c(O)c(CSCCCCCCCC)c1 | inactive |  |
| OCC=Cc1ccccc1 | inactive |  |
| [Cu+] | inactive |  |
| NCCN1CCNCC1 | inactive |  |
| C=CC(O)CCCCC (stereo not given) | inactive |  |
| CC(=N[Si](C)(C)C)O[Si](C)(C)C | inactive |  |
| CCCOC(=O)CC | inactive |  |
| CCCCCCCCOS(=O)(=O)O | inactive |  |
| CCCCCCC(C)O (stereo not given) | inactive |  |
| NC(N)=S | inactive |  |
| COC(=O)c1ccc(C(=O)OC)cc1 | inactive |  |
| CC/C=C\CCOC(C)OCC (stereo not given) | inactive |  |
| CNC(=C[N+](=O)[O-])NCCSCc1ccc(CN(C)C)o1 | inactive |  |
| CC(C)=CC(=O)O | inactive |  |
| CC(C)CCCC(C)(C)O | inactive |  |
| [Na+] | inactive |  |

| SMILES | outcome | AC50 |
| --- | --- | --- |
| CC(=O)OCC=C(C)CCC=C(C)CCC=C(C)C | inactive |  |
| CCCCCC(=O)O[C@]1(C(C)=O)CC[C@H]2[C@@H]3CCC4=CC(=O)CC[C@]4(C)[C@H]3CC[C@@]21C |  | 33.2 µM (active) |
| CC12CCC(C1)C(C)(C)C2O (stereo not given) | inactive |  |
| CCC(C)COC(=O)CC(C)C (stereo not given) | inactive |  |
| NC(N)=NC(N)=NCCc1ccccc1 | inactive |  |
| Cc1ccc(C(C)(C)O)cc1 | inactive |  |
| CCCCCC1CCC(=O)O1 (stereo not given) | inactive |  |
| CCC(CC)CO | inactive |  |
| CN(C)CCC=C1c2ccccc2CCc2ccccc21 | inactive |  |
| CC(=O)OC(C)(C)C | inactive |  |
| C#C[C@]1(O)CC[C@H]2[C@@H]3CCc4cc(O)ccc4[C@H]3CC[C@@]21C | inactive |  |
| CN(C)C(=O)Nc1ccccc1 | inactive |  |
| CCOCC(C)O (stereo not given) | inactive |  |
| COc1cc(OC)c2ccc(=O)oc2c1 | inactive |  |
| CC1=CC[C@@H](C(C)(C)O)CC1 | inactive |  |
| NC(=O)NC(N)=O | inactive |  |
| CC1(C)[C@H](C=C(Cl)Cl)[C@H]1C(=O)OCc1cccc(Oc2ccccc2)c1 | inactive |  |
| CCCCCC#CC(=O)OC | inactive |  |
| CC(=O)c1cccnc1 | inactive |  |
| CCCCOCCOC(=O)c1ccccc1C(=O)OCCOCCCC | inactive |  |
